The entries come from a sample that favours hits as a whole.
ClpP mod: qHTS Assay for Activators of ClpP | 1.9% of 340,000 active | purified B. subtilis ClpP, FRET peptide cleavage, 20 min | AID 651965, 2013 | Potency, µM (top dose mostly 57.5 µM), without a hit: at the top dose activity change, negative = active | ATP-dependent Clp protease proteolytic subunit (Bacillus subtilis (strain 168)), P80244; active means well fitted falling curve with a large enough effect; further: potency means the concentration at half of the fitted maximal effect; the source files actives as falling curves though it sought activators and does not explain the sign; nearly all actives have a fitted effect of over 65% in size
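ClpP 10 microg/mL final, pH 8 Tris/KCl buffer with BSA, glycerol, Tween-20; compound pinned in; FRET-FV substrate; RT 20 min; Ex320/Em430; ΔFRET vs ADEP 5.8 microM, DMSO, no enzyme.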
Mito fusion yeast: inhibitors of mitochondrial division or activators of mitochondrial fusion; S. cerevisiae fusion-defective mutant growth rescue, CellTiterGlo 48 h; Potency, µM (doses to about 46.1 µM), for inactives: at the highest dose growth rescue (activation), actives largely listed as activators; 0.23% of 320,000 active; AID 485298; further: potency means the concentration at half of the fitted maximal effect; % of control where 0% means no effect; nearly all actives have a fitted effect of over 45% in size
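Growth-rescue viability read-out: after 48 h at the non-permissive 37C in glycerol/ethanol YPEG, yeast mitochondrial fusion mutants are measured by CellTiterGlo luminescence; compounds (23 nl pinned per well) restoring growth score as division inhibitors or fusion activators.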
IDH1 R132H inh: human IDH1 R132H inhibition | IDH1-R132H enzyme, NADPH consumption, diaphorase/resazurin fluorescence | Potency, µM (titrated, usually from 76.6 µM), for inactives: at the highest dose activity change, negative = inhibition, actives largely listed as inhibitors | 0.093% of 390,000 active; further: potency means the concentration at half of the fitted maximal effect; on the % scale 0 is the no-effect control and ±100 the full control effect; nearly all actives have a fitted effect of over 65% in size
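IDH1-R132H (0.5 ug/mL dispensed) in pH 7.5 Tris buffer was preincubated 30 min with compound, then given a substrate mix of 0.016 mM NADPH and 2 mM alpha-KG for 80 min at room temperature; remaining NADPH was read by diaphorase/resazurin fluorescence.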
S-ASM inh: human S-ASM enzyme inhibition; P17405; placental ASM, HMU-PC fluorogenic substrate, 60 min; Potency, µM (titrated, usually from 57.5 µM), without a hit: top-dose activity change, negative = inhibition, usual class: inhibitors; 0.006% of 340,000 active; AID 504937; further: potency means the concentration at half of the fitted maximal effect
Target sequence (P17405 47-631 limits assumed): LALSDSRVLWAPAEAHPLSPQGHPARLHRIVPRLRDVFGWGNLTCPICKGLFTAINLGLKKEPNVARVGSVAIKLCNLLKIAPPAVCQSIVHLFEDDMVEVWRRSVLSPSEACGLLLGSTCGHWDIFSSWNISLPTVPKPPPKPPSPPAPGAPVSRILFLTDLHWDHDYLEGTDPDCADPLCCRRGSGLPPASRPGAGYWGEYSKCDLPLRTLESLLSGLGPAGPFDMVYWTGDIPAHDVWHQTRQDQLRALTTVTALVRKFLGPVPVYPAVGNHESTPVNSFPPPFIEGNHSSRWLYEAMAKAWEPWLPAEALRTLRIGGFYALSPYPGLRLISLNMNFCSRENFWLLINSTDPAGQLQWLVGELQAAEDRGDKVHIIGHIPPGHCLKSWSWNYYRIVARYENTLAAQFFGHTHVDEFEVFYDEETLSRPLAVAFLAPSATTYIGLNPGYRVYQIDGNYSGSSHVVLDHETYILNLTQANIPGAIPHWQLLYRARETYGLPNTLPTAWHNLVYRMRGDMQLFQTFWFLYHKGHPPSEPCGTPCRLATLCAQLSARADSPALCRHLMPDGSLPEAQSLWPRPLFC
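HMU-PC0 cleavage (9 uM final) by human placental ASM, 60 min at 37 °C following 10 min compound exposure at RT; stopped at pH 10, fluorescence Ex 386/Em 447 nm.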
RGS4 inhibitor: human RGS4 inhibition. P49798. Transcreener GDP fluorescence polarization, RGS4-accelerated GTP hydrolysis. Potency, µM (doses to about 114 µM), for the others: at the top dose activity change, negative = inhibition, actives largely listed as inhibitors. 0.039% of 390,000 active. AID 504845; further: potency means the concentration at half of the fitted maximal effect; on the % scale 0 is the no-effect control and ±100 the full control effect; nearly all actives have a fitted effect of over 75% in size
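MLSMR compounds (23 nl, pin-transferred) preincubated 10 min at room temperature with a 500nM (2x) first reagent, then RGS4 at 900nM (2x) plus Transcreener GDP mix added; fluorescence polarization (620/688 nm) read before and after 90 min at 30 °C.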
LDHA inh: blocks human lactate dehydrogenase A; P00338; purified LDHA, NADH/diaphorase-resazurin fluorescence; hits give low values; activity change, % (values are at about 110 or 230 µM); 0.15% of 480,000 active; in the data active means activity change below about -30%;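 further: plate controls were DMSO wells for no effect and wells without enzyme for full effect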
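Enzyme activity of human lactate dehydrogenase 5 (2 nM; 0.06 mM NADH, 0.2 mM pyruvate, 5 min, RT) is measured via a resazurin/diaphorase fluorescence readout of residual NADH.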
Starred values were filed as active, the others as inactive; i = inactive; ? = inconclusive; / = no result shown; ! = not active in a repeat; [ ] = dose if it differs, or a comment. Unless noted, the call rests on the fitted dose curve; in most records, active means well fitted curve in the direction sought with a large enough effect; inconclusive means small, poorly fitted or top-dose-only effect, or another doubt; inactive means no such curve, though single readings can be large; an effect the other way counts as inactive or inconclusive.

SMILES	ClpP mod	Mito fusion yeast	IDH1 R132H inh	S-ASM inh	RGS4 inhibitor	LDHA inh
O=C1CCCCCC1C1(O)C(=O)Nc2ccccc21 (stereo not drawn)	11µM*	-2%	2%	0%	-22%	-5
CC(Oc1cccc(F)c1)c1ccnc2nc(/N=C/N(C)C)nn12 (stereo not drawn)	/	0%	10%	12%	?	2
Cc1[nH]c(=O)cc2ccccc12	22µM*	0%	3%	2%	-2%	-7
Cc1ccc(CN(C)C(=O)c2cc(Br)ccc2O)c(C)c1	/	/	/	/	/	10
O=C(c1ccc2c(=O)n(-c3ccccc3F)cnc2c1)N1CCOCC1	/	/	/	/	/	-7
Cc1cccc(CCNC(=O)CCc2c(C)nc3c(c(C)nn3-c3ccccc3)c2C)c1	32µM*	/	-13%	/	-2%	1
O=C(Nc1nc2ccccc2s1)c1cc(-c2ccco2)nc2ccccc12	18µM*	3%	3%	57%	?	-5
Cc1cccc(-c2nc(C#N)c(N3CCOCC3)o2)c1	/	/	/	/	/	-31*
CN(C(=O)COC(=O)c1ccc2ccccc2n1)c1ccccc1	10µM*	/	3%	0%	-15%	3
CCOC(=O)CSc1nc2cc(OC)ccc2cc1C#N	32µM*	6%	5%	9%	-30%	-5
CC(C)CC(=O)Nc1ccc(C(=O)NN2C(=O)c3ccccc3C2=O)cc1	32µM*	-2%	3%	-1%	2%	-9
Cn1cnc2c1c(=O)n(CCCSc1nnnn1-c1ccccc1)c(=O)n2C	/	/	/	/	/	5
Cc1nc2ccccc2c(=O)n1C1CCCCCC1	25µM*	0%	3%	-2%	-2%[11.4 µM]	-5
COc1ccc(NC(=O)CN2C(=O)NC3(CCCc4ccccc43)C2=O)c(OC)c1 (stereo not drawn)	16µM*	/	2%	0%	-6%	-11
CC(C)CC(NC(=O)OCc1ccccc1)C(=O)NC(C)C(=O)O (stereo not drawn)	/	/	/	/	/	8
CCOC(=O)c1cnc2c(-c3ccc(Cl)cc3)cnn2c1C	/	2%	-3%	-4%	-25%	-5
Cc1nc(-c2ccc(Cl)cc2Cl)sc1C(=O)N1CCC(C(=O)O)CC1	/	/	/	/	/	-1
CC(NC(=O)c1ccc[n+]([O-])c1)c1cccc2ccccc12 (stereo not drawn)	/	/	/	/	/	12
Cc1cccc(C(C)C)c1NC(=O)CSc1ncnc2ccccc12	/	/	/	/	/	-22
N#Cc1nc(-c2ccco2)oc1NCCc1ccccc1	28µM*	15%	8%	1%	-6%	-2
N#CC(C(=O)NC1CCCCC1)=C1CCCCCC1	16µM*	-1%	8%	5%	-20%	1
COc1ccc2oc(=O)c(C(=O)NCc3ccc(F)cc3)cc2c1	1%	3%	-1%	114%	-6%	-7
O=C(O)c1cccnc1Nc1cccc(C(F)(F)F)c1	1%	18µM*!	6%	5%	10%[56.9 µM]	-2
COc1cc(/C=N/Nc2nc3c(c(=O)n(C)c(=O)n3C)n2Cc2ccccc2)ccc1OC(=O)c1ccco1	32µM*	17%	1%	-29%	-4%	1
COc1ccc2cc(CNC(=O)CNC(=O)c3ccc(C)c(C)c3)ccc2c1	/	/	/	/	/	-1
O=C(Nc1cccc(Cl)c1)Nc1nnc([C@@H]2C[C@H](O)[C@@H](CO)O2)s1	1%	/	/	/	/	-15
C[C@@H]1NC(=O)c2cc([N+](=O)[O-])cc(I)c2OCC[C@@H](C(N)=O)NC(=O)[C@H](CCCCN)NC1=O	2%	7%	3%	10%	-22%	1
Cc1cccn2c(=O)c3cc(C(=O)NCCN4CCOCC4)c(=N)n(CCCN4CCOCC4)c3nc12	/	4%	27%	i	-1%	-3
COc1cc2c(cc1OC)CN(Cc1cc(=O)c(OCc3c(Cl)cccc3Cl)co1)CC2	/	/	/	/	/	9
